# Screening data from PubChem BioAssay.
# In the library only some 2.4% were active in any assay of this set; here they are far more common.
# SENP6 inh = blocks the human protease SENP6; inhibition, % at 10 µM; Recombinant SENP6 catalytic domain, aminoluciferin luminescence; Q9GZR1; 1.8% of 330,000 active; AID 2599;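 active means inhibition above about 50% at the single tested dose, limit read from the data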
# SENP8 block-1 = inhibitors of human SENP8 protease | Q96LD8 | purified SENP8, Z-RLRGG-aminoluciferin cleavage, luminescence | inhibition, % at 10 µM | 1.2% of 330,000 active | AID 2540; in the data active means inhibition above about 50%
# Target sequence (Q96LD8 whole entry, looked up): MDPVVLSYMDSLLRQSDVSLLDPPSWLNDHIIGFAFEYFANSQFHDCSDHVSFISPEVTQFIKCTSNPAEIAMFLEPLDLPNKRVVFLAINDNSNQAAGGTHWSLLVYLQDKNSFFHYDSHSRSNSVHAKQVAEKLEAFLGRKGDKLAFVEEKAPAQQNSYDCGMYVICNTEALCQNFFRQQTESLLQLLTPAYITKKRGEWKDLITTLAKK
# SENP8 block-2 = blocks human SENP8 cleavage of Nedd8 substrate | recombinant SENP8, Nedd8 substrate fluorescence | inhibition, % at 20 µM | 0.64% of 360,000 active | AID 602440; in the data active means inhibition mostly above about 40%, no sharp cut-off; inactive means mostly below about 27%
# Platelet DG rel = modulates dense granule release in human platelets. 0.22% of 300,000 active. human platelet-rich plasma, SFLLRN dense granule ATP release, luminescence. inhibition, %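 (compounds screened at 7.5 µM in platelet-rich plasma)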;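 active means mean replicate score, as percent of positive control, at or above 50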
# SENP7 inh = inhibitors of human SENP7 protease | recombinant SENP7, Z-RLRGG-aminoluciferin luminescence, 40 min | inhibition, % at 5 µM | 1.5% of 330,000 active | AID 434973;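 active means inhibition above about 50% at the single test dose, limit read from the data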
# Target sequence (Q9BQF6 706-1050 limits assumed): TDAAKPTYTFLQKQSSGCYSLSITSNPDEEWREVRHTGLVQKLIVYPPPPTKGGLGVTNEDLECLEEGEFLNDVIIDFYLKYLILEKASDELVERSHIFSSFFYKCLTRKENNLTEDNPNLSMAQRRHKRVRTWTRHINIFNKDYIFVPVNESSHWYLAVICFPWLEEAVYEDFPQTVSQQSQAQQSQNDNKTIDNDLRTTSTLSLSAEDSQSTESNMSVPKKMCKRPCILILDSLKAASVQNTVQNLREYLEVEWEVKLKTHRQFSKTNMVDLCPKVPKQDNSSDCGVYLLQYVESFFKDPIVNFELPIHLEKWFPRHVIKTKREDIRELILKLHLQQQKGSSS
# SENP8 conf = confirmation of human SENP8 protease inhibitors | shares compounds with SENP7 inh | Recombinant SENP8, Z-RLRGG-aminoluciferin luminescence, 60 min | inhibition, % at 12.5 µM | 40% of 6,200 active | AID 488912;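 active means mean inhibition across replicates above about 50%, limit read from the data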
# SENP6 conf = confirmation of human SENP6 protease inhibitors; shares compounds with SENP7 inh; recombinant SENP6, Z-RLRGG-aminoluciferin luminescence; inhibition, % at 12.5 µM; 58% of 6,200 active; AID 488915
# SENP7 confirm = confirmation of human SENP7 protease inhibitors; 69% of 6,200 active; inhibition, % at 12.5 µM; shares compounds with SENP7 inh; recombinant SENP7, Z-RLRGG-aminoluciferin luminescence, 40 min; AID 488917
# Casp3 select = inhibits human caspase-3 in SENP selectivity test | AID 488918 | 60% of 6,200 active | shares compounds with SENP7 inh | purified caspase-3, Z-DEVD-aminoluciferin luminescence, 60 min | inhibition, % at 12.5 µM;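 active means mean inhibition above about 50%, limit read from the data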
# Luc interf = interferes with luciferase luminescence in SENP counter-screen | shares compounds with SENP7 inh | Pre-incubated SENP8/Z-RLRGG-aminoluciferin, luciferase luminescence interference | inhibition, % at 12.5 µM | 39% of 6,200 active;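 active means mean inhibition above about 50% when retested at one dose, limit read from the data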
# Hits are given with their value; n = inactive; x = not tested or not shown.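 How the source made its calls, unless noted: active means mean inhibition above about 50% in the one-dose retest (limit read from the data); inactive means the rest.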
SMILES,SENP6 inh,SENP8 block-1,SENP8 block-2,Platelet DG rel,SENP7 inh,SENP8 conf,SENP6 conf,SENP7 confirm,Casp3 select,Luc interf
CC1=NN(c2ccc(Cl)cc2)C(=O)C1,n,n,n,n,n,x,x,x,x,x
O=C(Nc1ccc(Cl)cn1)c1cccc(F)c1,91,73,n,n,89,83,85,97,92,81
Cc1cc(NC(=O)c2sc3ccccc3c2O)no1,89,75,n,n,73,86,85,98,92,65
Cc1csc(NC(=O)c2cccn2C)n1,82,76,n,n,91,76,75,96,93,84
COc1ccc(C=NNC(=O)c2cc(C)oc2C)cc1O,79,80,n,x,86,88,85,96,94,83
COc1ccc2[nH]c3c(=O)n(Cc4ccc(C(=O)N5CCC(C(N)=O)CC5)cc4)c(=S)[nH]c3c2c1,69,67,n,n,57,73,72,87,68,n
Cc1nc2nc(-c3ccccc3)cc(=O)n2[nH]1,n,n,n,n,55,57,52,84,85,66
Clc1ccc(-c2cc(-c3ccccc3)on2)cc1,n,n,n,x,58,n,n,n,n,n
S=C(Nc1ccc(Br)cc1Cl)N1CCN(c2ccccn2)CC1,n,n,n,n,n,x,x,x,x,x
CC(C)C(=O)Nc1nnc(CSCc2ccccc2F)s1,n,n,n,n,n,x,x,x,x,x
Cc1[nH]n(-c2ccccc2)c(=O)c1N=Nc1cccc(C(=O)O)c1,56,n,49,n,n,n,n,59,n,n
Cc1ccc(NC(=O)CN2C(=O)S/C(=C\c3ccc(-c4cccc(C(=O)O)c4C)o3)C2=O)cc1C,x,x,n,x,x,x,x,x,x,x
N#Cc1c(NC(=O)c2ccc([N+](=O)[O-])o2)sc2c1CCC2,80,n,n,n,n,58,79,79,76,n
O=C(/C=C/Nc1ccccc1C(=O)O)c1cccs1,92,82,n,n,n,n,96,102,98,93
CCOc1ccc2nc(NC(=O)COC)sc2c1,n,n,n,n,n,x,x,x,x,x
CCOC(=O)c1cnc2c(N=Nc3ccccc3)c(N)nn2c1N,n,n,n,n,70,n,n,n,n,n
CCOc1ccc(/C=N/NC(=O)c2ccoc2C)cc1OC,81,64,n,50,75,82,80,93,93,80
CCOc1cccc(-c2nc3cc(C)ccc3o2)c1,79.4,n,n,n,n,n,n,83.0,n,n
O=C(NCCO)c1cc(-c2cc(C(=O)NCCO)c3ccccc3n2)nc2ccccc12,n,n,n,n,n,x,x,x,x,x
COc1ccc(-n2ncc3c(N4CCCCC4)ncnc32)cc1,96,93,n,n,98,95,98,103,96,95
FC(F)(F)c1ccc(CSc2ccccn2)cc1,n,n,n,n,n,x,x,x,x,x
C/C(=N\OC(=O)NC(C)C)c1sc(-c2ccccc2)nc1C,n,n,n,n,n,x,x,x,x,x
Cc1ccc(NC(=O)NNS(=O)(=O)c2ccc(Br)cc2)cc1,n,n,n,n,n,x,x,x,x,x
CCC(C)(C)NC(=O)C(c1ccncc1)N(C(=O)c1sc(C)nc1C)c1ccc(C)cc1 (stereo not given),n,n,n,n,n,x,x,x,x,x
O=C(O)c1ccc(Nc2nc(-c3ccccc3)cs2)cc1,84.0,n,n,n,65.2,72.4,70.4,89.8,63.3,80.4
SMILES,SENP6 inh,SENP8 block-1,SENP8 block-2,Platelet DG rel,SENP7 inh,SENP8 conf,SENP6 conf,SENP7 confirm,Casp3 select,Luc interf
Cc1ccc2nc(NC(=O)c3ccccc3F)sc2c1,86,81,n,n,91,n,76,50,64,n
COc1ccc(C2/C=C\CN(C(=O)NC(C)C)CC(=O)N2Cc2ccc(F)cc2)cc1 (stereo not given),n,n,n,n,n,x,x,x,x,x
Cc1ccc(N2C(=O)c3ccccc3C2=O)cc1Cl,n,n,n,n,51,n,n,n,n,n
c1ccc(CN2CCC3CC2c2cc(N4CCOCC4)ccc23)cc1 (stereo not given),x,x,n,x,x,x,x,x,x,x
COc1cc(/C=C/c2nc3ccccc3c(=O)[nH]2)cc(OC)c1OC,n,n,n,n,n,x,x,x,x,x
CC(CCc1ccccc1)N1CCN(C)CC1 (stereo not given),n,n,n,n,n,x,x,x,x,x
CCc1sc(C(=O)Nc2ncccc2O)cc1C,69,n,n,n,66,62,59,87,83,64
O=S(=O)(c1ccccc1C(F)(F)F)N1CCOCC1,n,n,n,n,n,x,x,x,x,x
COc1ccc(Cn2c(N)c(C#N)c3nc4ccccc4nc32)cc1,n,n,n,n,n,x,x,x,x,x
CCCS(=O)(=O)c1nc(S(=O)(=O)c2ccc(C)cc2)c(NCCN2CCOCC2)s1,103.6,n,n,n,n,n,n,n,n,n
O=C(O)c1ccc(OC2CSC2)cc1,52,n,n,n,n,55,54,n,n,n
Cc1cc2c(cc1C)-n1nnnc1C(N1CCCC1)C(=O)N2 (stereo not given),x,x,n,x,x,x,x,x,x,x
COc1ccccc1/C=C/c1nc2ccc(OC(C)=O)cc2c(=O)o1,72,64,n,n,65,n,n,n,n,n
CC(C)(C)OC(=O)C[C@@H]1C/C=C\C[C@H](CC(=O)N(CCO)Cc2ccccc2)C(=O)N[C@H](Cc2ccccc2)COC1=O,n,n,n,x,n,x,x,x,x,x
Cc1ccc(-c2csc(Nc3ccccn3)n2)cc1,91,87,n,n,89,92,92,98,69,77
Nc1nnnn1/N=C/c1ccc(O)cc1,95,89,n,n,90,93,93,101,98,85
O=[N+]([O-])c1c(Nc2ccccc2O)cc(N2CCOCC2)c2nonc12,n,n,n,n,n,x,x,x,x,x
c1ccc(-c2cnc(-c3ccccc3)nc2)cc1,73,62,n,n,90,n,n,n,n,n
COC(=O)Cc1ccc2sc(-c3ccccc3)nc2c1,94,94,n,n,100,96,98,101,96,94
CC1=NN(c2ccccc2)C(=O)C1N=Nc1ccc(C)cc1 (stereo not given),n,n,x,n,n,x,x,x,x,x
N#Cc1c(N)n(CCNC(=O)c2ccc(Cl)cc2)c2nc3ccccc3nc12,70,n,n,n,n,n,n,n,n,n
Cc1ccc(Nc2nc(N3CCOCC3)nc(N3CCOCC3)n2)cc1,n,n,n,n,n,x,x,x,x,x
